Article PMC10726135, “HNF4α isoforms regulate the circadian balance between carbohydrate and lipid metabolism in the liver”
The full ranking holds about 18,000 sequences; the median of “log2 normalized intensity” is about 0.39, and the highest 2% start at about 6.6. This is one part of a sample in which the highest values are shown more often than they occur.

Target: T1, HNF4alpha2 (COS-7 nuclear extract) (Homo sapiens, UniProt P41235 1-474)
T1 sequence: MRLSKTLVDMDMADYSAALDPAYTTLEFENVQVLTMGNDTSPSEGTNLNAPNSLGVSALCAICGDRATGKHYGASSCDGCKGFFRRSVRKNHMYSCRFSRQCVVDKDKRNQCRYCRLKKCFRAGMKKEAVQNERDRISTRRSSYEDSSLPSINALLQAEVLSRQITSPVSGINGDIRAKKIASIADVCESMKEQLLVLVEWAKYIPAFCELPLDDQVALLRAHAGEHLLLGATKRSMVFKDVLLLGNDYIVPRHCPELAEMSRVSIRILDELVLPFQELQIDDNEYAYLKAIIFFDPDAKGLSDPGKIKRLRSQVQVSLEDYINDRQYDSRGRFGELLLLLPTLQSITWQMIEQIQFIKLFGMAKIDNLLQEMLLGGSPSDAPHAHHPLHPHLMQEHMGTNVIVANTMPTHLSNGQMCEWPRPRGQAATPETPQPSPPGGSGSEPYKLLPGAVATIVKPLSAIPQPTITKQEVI
Assay: protein-binding microarray; COS-7 nuclear extract on double-stranded Agilent 4x180k PBM; binding buffer, salt, pH and temperature not given in the material; high values mean tight binding
Conditions: chain copies: 2; label: 3' end of strand 1 on the slide; dsDNA, one strand shown
In short: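 A human HNF4α isoform was expressed in COS-7 cells by transient CaPO4 transfection, and nuclear extracts were prepared. These were applied to a custom Agilent SurePrint G3 4x180k array carrying ~44,000 test sequences in quadruplicate as double-stranded ~60-nt oligonucleotides, and an Agilent G2565CA scanner imaged bound HNF4α at 2-µm resolution. The background-corrected, normalized gProcessedSignal from Agilent software was used as the binding signal.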

Sequence | binding signal
GGTGGACTTTGGCCGTGAAGCCGTCCTGTCGCCTAGGGAGATTAGAGTATCGGTCGA | 5.03 log2 normalized intensity
TGGCCTGGGAACTTAGCGATTTGGAACCCAGCCTAGGGAGATTAGAGTATCGGTCGA | 0.829 log2 normalized intensity
AGGGATTCCTGAAGATCGCAGACTTTGGACGCCTAGGGAGATTAGAGTATCGGTCGA | 5.66 log2 normalized intensity
TTGAGTTTGCTCTGCTACTAACTGCATGACGCCTAGGGAGATTAGAGTATCGGTCGA | -0.452 log2 normalized intensity
TAAGAGCTATCAATGACCCATGTTTGCCCTGCCTAGGGAGATTAGAGTATCGGTCGA | 3 log2 normalized intensity
CTATTAGGTCTTTGAAGTTGTCTTATCACCGCCTAGGGAGATTAGAGTATCGGTCGA | 1.34 log2 normalized intensity
GGGCTTTTGTCACATTCCAGACTTTGTACAGCCTAGGGAGATTAGAGTATCGGTCGA | 4.95 log2 normalized intensity
CCTCCAGGCCCCAGCCACGCCCTCTAACCCGCCTAGGGAGATTAGAGTATCGGTCGA | 2.92 log2 normalized intensity
CTACTACTTGACCTTTGAAACATATCCAGAGCCTAGGGAGATTAGAGTATCGGTCGA | 5.48 log2 normalized intensity
TGCCCCAGGAATGCCTTTTCTTTCATGTTGGCCTAGGGAGATTAGAGTATCGGTCGA | 1.43 log2 normalized intensity
TTTCTGTAAAGCTTTATTTTGGGGCTGTATGCCTAGGGAGATTAGAGTATCGGTCGA | 0.324 log2 normalized intensity
TGCCCAGCTTGAATCACTCACTGACCTCTTGCCTAGGGAGATTAGAGTATCGGTCGA | 3.98 log2 normalized intensity
GAATCTACAGAATTCTCATGGAGGACTTTGGCCTAGGGAGATTAGAGTATCGGTCGA | 2.77 log2 normalized intensity
ATGTGACCTTTTGGACCACAGAGTGACCTGGCCTAGGGAGATTAGAGTATCGGTCGA | 5.16 log2 normalized intensity
GTAGGGCCAATCTCTGGCATGTATTTATCAGCCTAGGGAGATTAGAGTATCGGTCGA | 0.384 log2 normalized intensity
TGGCACCTGAAGCTGCCCTTTGCACATGCCGCCTAGGGAGATTAGAGTATCGGTCGA | 4.08 log2 normalized intensity
GGTGACCCCTCAGTTTTTCTCTTTTGACCTGCCTAGGGAGATTAGAGTATCGGTCGA | 4.09 log2 normalized intensity
CAGGCTGTTTTCCTATAGATTTGTTAAATCGCCTAGGGAGATTAGAGTATCGGTCGA | 1.13 log2 normalized intensity
GTGAACTTTGCCCTCTCTTTCTGGAACCTAGCCTAGGGAGATTAGAGTATCGGTCGA | 5.08 log2 normalized intensity
GCTCCCTCCCCTCCTCCCTTGCTCACCCCAGCCTAGGGAGATTAGAGTATCGGTCGA | 5.91 log2 normalized intensity
CAGTGGGCCCAGAGCACAACCTTTGGCCGTGCCTAGGGAGATTAGAGTATCGGTCGA | 4.45 log2 normalized intensity
CAAAACTTTAGGACTTTGAACCTTGGGTCTGCCTAGGGAGATTAGAGTATCGGTCGA | 7.13 log2 normalized intensity

Sequence | binding signal
GTGCTTGGACCTGCTCTGTTTTCTTTCGGTGCCTAGGGAGATTAGAGTATCGGTCGA | 1.49 log2 normalized intensity
TCGAATGGTATGCTAGAGTACTTGGACTTTGCCTAGGGAGATTAGAGTATCGGTCGA | 6.9 log2 normalized intensity
GGTGAGGGTTACAGGTGGACAAACAGGCTGGCCTAGGGAGATTAGAGTATCGGTCGA | -0.829 log2 normalized intensity
ATTAACTAACCTTTGAACCAGATGGCCCTCGCCTAGGGAGATTAGAGTATCGGTCGA | 3.62 log2 normalized intensity
AAAGGTCATATCCAAAATATTTGCAGTGAGGCCTAGGGAGATTAGAGTATCGGTCGA | 1.79 log2 normalized intensity
CACCCCCATGCAAGTTCCCACAGAGCCCACGCCTAGGGAGATTAGAGTATCGGTCGA | 4.54 log2 normalized intensity
TTACCCTGCAGTGTGACCTTTGCCTTCTTGGCCTAGGGAGATTAGAGTATCGGTCGA | 7.49 log2 normalized intensity
CTTCTTTGCTTAAGCATAGCAAAAGTGACCGCCTAGGGAGATTAGAGTATCGGTCGA | 2.7 log2 normalized intensity
CACCAGAAAAATGTACATGTGCAAAAGCACGCCTAGGGAGATTAGAGTATCGGTCGA | 0.628 log2 normalized intensity
GGGCACCGCCTCCACACCCCAGCCTGCCCTGCCTAGGGAGATTAGAGTATCGGTCGA | 3.1 log2 normalized intensity
TTCCACTGACTTGCAACCTTTGCCCTGTTGGCCTAGGGAGATTAGAGTATCGGTCGA | 6.31 log2 normalized intensity
CATAGCAAGAGTGACCTTTGCTCCAGTTCCGCCTAGGGAGATTAGAGTATCGGTCGA | 7.45 log2 normalized intensity
TGACCTTGCAGTGGCAAGGCAAAAGAGACAGCCTAGGGAGATTAGAGTATCGGTCGA | 1.17 log2 normalized intensity
CTGGGAAGATTAAGGAAGGAAGGTGCTTATGCCTAGGGAGATTAGAGTATCGGTCGA | -0.85 log2 normalized intensity
CCAAACAGAACAAAGTCCAGTAAGGACAGTGCCTAGGGAGATTAGAGTATCGGTCGA | 2.51 log2 normalized intensity
CATCTACCAGCGTAATTCTGGCTCTTTGAGGCCTAGGGAGATTAGAGTATCGGTCGA | 0.87 log2 normalized intensity
AACTGTACTTTGGACTGGGGACCTGGTCTGGCCTAGGGAGATTAGAGTATCGGTCGA | 4.13 log2 normalized intensity
GCAGGGGATGCCCTTTGACCTCTGCTTCCTGCCTAGGGAGATTAGAGTATCGGTCGA | 8.18 log2 normalized intensity
CAATCCCATGACCTTTGTACTAATGATTTGGCCTAGGGAGATTAGAGTATCGGTCGA | 5.84 log2 normalized intensity
GTCAAACTTTGGACCCACTGCAGGATTGGAGCCTAGGGAGATTAGAGTATCGGTCGA | 3.52 log2 normalized intensity
TGGGAGACATTCCTTCAGCGTGAACTTTGAGCCTAGGGAGATTAGAGTATCGGTCGA | 6.72 log2 normalized intensity
ATCTCAGCTCACTGTAACCTTTGCCCCCCTGCCTAGGGAGATTAGAGTATCGGTCGA | 8.75 log2 normalized intensity
